Here are results for 15 targets from the supplement of paper PMC10849652.

About 8,800 targets were measured; listed, in parts, are those with a hit and a random draw of the rest. About 0.5% of all pairs of compound and target were hits. Unmarked numbers belong to inactive results.

Test in all cases: log2 fold change, soluble protein after heating vs DMSO (PISA); higher = thermal stabilisation; K562 lysate, 10 uM; active = over 0.2 and 3.5 SD of the protein, either way, in both replicates (recomputed)
Compound in experiment [1]: Cc1cn(-c2cc(NC(=O)c3ccc(C)c(Nc4nccc(-c5cccnc5)n4)c3)cc(C(F)(F)F)c2)cn1 [nilotinib]
The essentials: (§1)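 The values are log-two fold changes in thermal stability compared with solvent controls and come from duplicates. They were obtained by TMTpro 16plex LC-MS/MS, with channel sums equalised, on the supernatant after 21,000xg for 90 min. That supernatant came from crude K562 extract at 1 mg/mL protein treated with 10 μM compound for 30 min, heated for 3 min across 48°C-58°C, pooled and brought to 0.5% NP-40 at 4°C.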

Compound in experiment [2]: Cc1nc(Nc2n[nH]c3c2CN(C(=O)N[C@H](CN(C)C)c2ccccc2)C3(C)C)c2sccc2n1
The method in brief: as §1

Compound in experiment [3]: Cc1nc(Nc2ncc(C(=O)Nc3c(C)cccc3Cl)s2)cc(N2CCN(CCO)CC2)n1 [dasatinib]
The method in brief: as §1

Compound in experiment [4]: Cc1ncc(-c2ccnc(Nc3ccc(S(C)(=O)=O)cc3)n2)n1C(C)C
The essentials:
as §1

Compound in experiment [5]: Cn1cc(-c2ccc3c(c2)CCN3C(=O)Cc2cccc(C(F)(F)F)c2)c2c(N)ncnc21
The essentials: as §1

Compound in experiment [6]: Cn1cc(CNCC2CCN(c3ncc(C(=O)NO)cn3)CC2)c2ccccc21 [quisinostat]
The method in brief:
as §1

Compound in experiment [7]: Cn1cncc1[C@@](N)(c1ccc(Cl)cc1)c1ccc2c(c1)c(-c1cccc(Cl)c1)cc(=O)n2C [tipifarnib]
The essentials:
as §1

Compound in experiment [8]: NC(=O)Nc1cc(-c2cccc(F)c2)sc1C(=O)N[C@H]1CCCNC1
The essentials: as §1

Compound in experiment [9]: NC(=O)c1cnc(N[C@@H]2CCCC[C@@H]2N)nc1Nc1cccc(-n2nccn2)c1
The essentials:
as §1

Compound in experiment [10]: NC1(c2ccc(-c3nc4ccn5c(=O)[nH]nc5c4cc3-c3ccccc3)cc2)CCC1
The method in brief:
as §1

Sequence of UniProt Q13015 (Q13015 whole entry, looked up): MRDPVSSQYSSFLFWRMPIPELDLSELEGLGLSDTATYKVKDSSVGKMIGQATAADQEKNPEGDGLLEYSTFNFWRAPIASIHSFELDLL
Sequence of UniProt Q9Y2E5 (Q9Y2E5 whole entry, looked up): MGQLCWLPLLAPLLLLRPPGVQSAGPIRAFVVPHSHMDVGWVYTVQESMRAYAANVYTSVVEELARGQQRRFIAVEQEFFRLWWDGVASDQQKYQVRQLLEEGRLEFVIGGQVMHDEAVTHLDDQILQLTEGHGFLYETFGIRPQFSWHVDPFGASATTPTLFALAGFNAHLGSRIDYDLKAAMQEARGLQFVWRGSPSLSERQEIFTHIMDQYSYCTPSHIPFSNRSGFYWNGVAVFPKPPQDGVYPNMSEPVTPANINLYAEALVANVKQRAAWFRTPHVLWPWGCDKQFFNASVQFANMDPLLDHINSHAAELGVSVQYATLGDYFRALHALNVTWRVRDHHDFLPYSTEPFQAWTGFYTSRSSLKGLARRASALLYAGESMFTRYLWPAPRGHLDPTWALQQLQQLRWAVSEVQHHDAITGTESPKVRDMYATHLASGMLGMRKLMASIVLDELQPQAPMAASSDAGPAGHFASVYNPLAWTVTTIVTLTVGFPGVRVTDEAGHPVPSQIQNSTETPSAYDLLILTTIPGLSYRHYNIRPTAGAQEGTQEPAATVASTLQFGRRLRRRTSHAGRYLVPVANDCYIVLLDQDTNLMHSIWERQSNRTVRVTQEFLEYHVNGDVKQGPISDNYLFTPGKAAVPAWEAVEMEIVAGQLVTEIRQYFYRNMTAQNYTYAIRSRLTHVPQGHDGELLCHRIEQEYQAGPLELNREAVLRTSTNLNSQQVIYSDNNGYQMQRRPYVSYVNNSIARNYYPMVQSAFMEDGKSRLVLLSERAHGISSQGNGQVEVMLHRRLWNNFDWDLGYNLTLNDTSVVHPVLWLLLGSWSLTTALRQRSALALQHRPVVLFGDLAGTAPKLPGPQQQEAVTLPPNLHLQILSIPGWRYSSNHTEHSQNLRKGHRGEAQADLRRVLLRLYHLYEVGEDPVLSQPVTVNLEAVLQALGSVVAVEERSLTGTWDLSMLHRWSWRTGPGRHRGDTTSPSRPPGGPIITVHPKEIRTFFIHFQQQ
Sequence of UniProt O75970 (O75970 whole entry, looked up): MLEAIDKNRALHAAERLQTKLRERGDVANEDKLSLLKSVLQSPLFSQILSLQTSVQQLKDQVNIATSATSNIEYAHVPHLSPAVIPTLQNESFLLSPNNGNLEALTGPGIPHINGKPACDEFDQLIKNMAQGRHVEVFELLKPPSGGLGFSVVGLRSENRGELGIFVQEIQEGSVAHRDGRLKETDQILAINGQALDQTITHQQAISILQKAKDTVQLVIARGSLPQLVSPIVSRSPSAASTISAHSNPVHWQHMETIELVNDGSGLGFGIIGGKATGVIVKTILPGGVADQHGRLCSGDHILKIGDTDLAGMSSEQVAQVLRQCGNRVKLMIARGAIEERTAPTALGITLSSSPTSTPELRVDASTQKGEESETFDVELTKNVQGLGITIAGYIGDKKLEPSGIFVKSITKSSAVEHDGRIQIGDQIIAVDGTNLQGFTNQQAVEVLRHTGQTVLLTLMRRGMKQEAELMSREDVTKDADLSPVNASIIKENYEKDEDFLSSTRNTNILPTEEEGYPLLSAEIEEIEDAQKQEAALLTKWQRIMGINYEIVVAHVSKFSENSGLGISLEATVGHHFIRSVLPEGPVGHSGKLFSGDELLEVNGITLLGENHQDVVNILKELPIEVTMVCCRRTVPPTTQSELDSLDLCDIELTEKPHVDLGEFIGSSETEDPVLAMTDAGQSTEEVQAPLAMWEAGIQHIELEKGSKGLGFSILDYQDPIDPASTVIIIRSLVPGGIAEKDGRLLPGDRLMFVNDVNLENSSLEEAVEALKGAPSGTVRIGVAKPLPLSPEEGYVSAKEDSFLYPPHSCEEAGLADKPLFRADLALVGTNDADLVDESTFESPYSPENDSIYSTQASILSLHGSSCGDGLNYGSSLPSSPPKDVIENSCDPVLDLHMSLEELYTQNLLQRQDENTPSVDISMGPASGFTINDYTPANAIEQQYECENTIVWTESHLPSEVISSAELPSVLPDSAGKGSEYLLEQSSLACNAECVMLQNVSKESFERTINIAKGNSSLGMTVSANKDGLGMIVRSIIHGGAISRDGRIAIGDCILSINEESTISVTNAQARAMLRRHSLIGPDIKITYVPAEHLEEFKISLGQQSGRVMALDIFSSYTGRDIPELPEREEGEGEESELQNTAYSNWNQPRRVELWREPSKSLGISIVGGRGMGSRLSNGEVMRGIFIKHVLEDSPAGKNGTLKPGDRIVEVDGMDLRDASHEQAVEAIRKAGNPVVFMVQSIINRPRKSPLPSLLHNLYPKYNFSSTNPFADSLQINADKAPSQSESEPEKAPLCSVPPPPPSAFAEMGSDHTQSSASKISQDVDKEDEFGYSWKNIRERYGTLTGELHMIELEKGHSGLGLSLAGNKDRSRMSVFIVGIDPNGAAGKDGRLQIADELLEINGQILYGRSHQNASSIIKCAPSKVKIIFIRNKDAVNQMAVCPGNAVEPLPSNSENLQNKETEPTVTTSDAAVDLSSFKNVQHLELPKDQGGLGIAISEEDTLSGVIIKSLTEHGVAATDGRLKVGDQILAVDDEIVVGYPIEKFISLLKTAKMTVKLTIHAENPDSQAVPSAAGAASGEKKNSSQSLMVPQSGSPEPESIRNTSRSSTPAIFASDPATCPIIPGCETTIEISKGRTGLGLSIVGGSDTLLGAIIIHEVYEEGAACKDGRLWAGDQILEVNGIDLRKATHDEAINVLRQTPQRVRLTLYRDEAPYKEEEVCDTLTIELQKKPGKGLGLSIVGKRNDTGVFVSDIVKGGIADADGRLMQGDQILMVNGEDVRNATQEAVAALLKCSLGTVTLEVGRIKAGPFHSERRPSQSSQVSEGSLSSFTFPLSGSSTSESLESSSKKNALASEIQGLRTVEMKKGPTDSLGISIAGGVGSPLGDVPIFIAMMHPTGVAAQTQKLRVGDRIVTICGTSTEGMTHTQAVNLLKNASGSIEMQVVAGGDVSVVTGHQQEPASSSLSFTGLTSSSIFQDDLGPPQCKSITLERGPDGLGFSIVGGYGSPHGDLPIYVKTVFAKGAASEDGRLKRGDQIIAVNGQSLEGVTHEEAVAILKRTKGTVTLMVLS
Sequence of UniProt P28838 (P28838 whole entry, looked up): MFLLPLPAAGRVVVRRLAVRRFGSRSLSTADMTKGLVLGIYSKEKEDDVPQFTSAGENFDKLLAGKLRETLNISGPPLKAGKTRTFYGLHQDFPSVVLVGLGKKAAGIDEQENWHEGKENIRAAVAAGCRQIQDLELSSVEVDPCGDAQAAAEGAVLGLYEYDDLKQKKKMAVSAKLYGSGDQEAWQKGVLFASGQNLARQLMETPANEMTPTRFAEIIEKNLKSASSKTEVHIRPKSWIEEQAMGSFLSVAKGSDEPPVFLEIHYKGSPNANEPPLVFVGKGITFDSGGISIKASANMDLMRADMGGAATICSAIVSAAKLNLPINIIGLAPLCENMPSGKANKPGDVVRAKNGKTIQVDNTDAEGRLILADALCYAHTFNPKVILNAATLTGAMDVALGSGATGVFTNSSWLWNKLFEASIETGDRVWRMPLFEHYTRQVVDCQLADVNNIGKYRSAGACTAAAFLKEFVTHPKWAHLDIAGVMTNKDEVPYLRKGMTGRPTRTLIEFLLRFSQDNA
Sequence of UniProt Q02750 (Q02750 whole entry, looked up): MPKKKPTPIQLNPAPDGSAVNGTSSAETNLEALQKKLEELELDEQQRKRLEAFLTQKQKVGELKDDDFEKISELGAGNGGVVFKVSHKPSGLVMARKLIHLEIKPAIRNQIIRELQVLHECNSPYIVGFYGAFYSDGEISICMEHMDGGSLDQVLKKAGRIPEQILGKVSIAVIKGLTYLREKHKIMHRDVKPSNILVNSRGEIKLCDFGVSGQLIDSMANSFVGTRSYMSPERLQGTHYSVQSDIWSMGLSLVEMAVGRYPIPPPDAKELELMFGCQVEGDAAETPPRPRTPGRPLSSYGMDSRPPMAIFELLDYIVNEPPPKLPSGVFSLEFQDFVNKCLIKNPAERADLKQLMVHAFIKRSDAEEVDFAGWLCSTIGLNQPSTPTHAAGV
Sequence of UniProt Q9Y4K4 (Q9Y4K4 whole entry, looked up): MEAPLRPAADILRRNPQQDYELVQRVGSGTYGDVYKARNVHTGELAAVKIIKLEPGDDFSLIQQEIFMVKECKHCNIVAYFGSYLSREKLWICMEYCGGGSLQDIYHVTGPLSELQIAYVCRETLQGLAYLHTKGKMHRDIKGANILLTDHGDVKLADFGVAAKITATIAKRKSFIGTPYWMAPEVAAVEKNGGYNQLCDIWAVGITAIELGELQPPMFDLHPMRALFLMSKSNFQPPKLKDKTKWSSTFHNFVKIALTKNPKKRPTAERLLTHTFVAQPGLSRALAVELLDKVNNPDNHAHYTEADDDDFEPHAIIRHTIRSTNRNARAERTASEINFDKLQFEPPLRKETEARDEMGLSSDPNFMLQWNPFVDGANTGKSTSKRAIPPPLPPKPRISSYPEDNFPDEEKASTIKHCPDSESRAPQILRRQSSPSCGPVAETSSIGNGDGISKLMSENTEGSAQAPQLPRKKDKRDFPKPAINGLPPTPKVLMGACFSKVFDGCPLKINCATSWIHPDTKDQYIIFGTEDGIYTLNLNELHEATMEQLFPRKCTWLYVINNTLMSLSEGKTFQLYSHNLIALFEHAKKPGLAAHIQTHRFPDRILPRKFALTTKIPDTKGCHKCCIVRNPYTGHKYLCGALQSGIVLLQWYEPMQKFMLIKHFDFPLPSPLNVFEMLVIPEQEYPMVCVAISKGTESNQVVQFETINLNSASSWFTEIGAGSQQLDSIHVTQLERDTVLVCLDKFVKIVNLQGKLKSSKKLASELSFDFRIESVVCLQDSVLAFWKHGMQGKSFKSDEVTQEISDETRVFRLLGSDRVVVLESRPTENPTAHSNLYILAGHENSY

With LARS2 (UniProt Q15031), the log2 fold change was -0.002 in experiment [1]; 0.048 in experiment [2]; -0.075 in experiment [3]; -0.008 in [4]; 0.065 in [5]; 0.028 in experiment [6]. Also, the log2 fold change in [7] is -0.085; in experiment [8], 0.089; in [9] it was 0.044; in [10], -0.036.
Turning to KIF2A isoform 4 (UniProt O00139), the log2 fold change in experiment [1] was 0.021; in experiment [2], -0.015; in [3], -0.022; in [4] it was -0.02; in experiment [5], 0.042; in experiment [6], -0.005. In addition, the log2 fold change was 0.015 in experiment [7], 0.021 in [8], 0.017 in experiment [9] and 0.006 in experiment [10].
Regarding LAP3 (UniProt P28838), the log2 fold change in experiment [1] is 0.045; in [2], -0.006; in experiment [3], -0.047; in experiment [4], 0.016; in experiment [5], -0.123; in experiment [6], -0.192. For the same target, the log2 fold change in experiment [7] is -0.008; in experiment [8], 0.049; in experiment [9], 0.009; in [10], -0.137.
Consider MED14 (UniProt O60244), for which the log2 fold change in experiment [1] is 0.027; in [2], -0.013; in [3] it was -0.012; in [4], -0.015; in experiment [5], 0.011; in experiment [6], -0.021. Besides, the log2 fold change was -0.013 in experiment [7], 0.011 in experiment [8], 0.015 in experiment [9] and 0.047 in [10].
As for MAP2K1 (UniProt Q02750), the log2 fold change in [1] is -0.02; in experiment [2] it was 0.107; in [3], 0.296 (active); in experiment [4], 0.057; in [5] it was -0.057; in experiment [6], -0.064. For the same target, the log2 fold change was -0.037 in [7], 0.4 (active) in experiment [8], 0.033 in [9] and -0.02 in [10].
Consider LIG3 (UniProt P49916), for which the log2 fold change in [1] was 0.012; in experiment [2], 0.002; in [3] it was -0.011; in [4] it was -0.019; in experiment [5] it was 0.046; in experiment [6], -0.024. Also, the log2 fold change in experiment [7] was -0.004; in [8], 0.059; in experiment [9] it was 0.008; in experiment [10] it was 0.011.
With MPDZ (UniProt O75970), the log2 fold change is -0.097 in experiment [1]; 0.245 in experiment [2]; -0.082 in experiment [3]; -0.059 in [4]; -0.049 in experiment [5]; -0.084 in experiment [6]. The log2 fold change in [7] is 0.328; in experiment [8], -0.057; in [9] it was -0.041; in [10], 0.112.
Consider MAN2B2 (UniProt Q9Y2E5), for which the log2 fold change in [1] is -0.039; in [2], -0.173; in experiment [3] it was 0.051; in experiment [4] it was -0.004; in [5], 0.011; in experiment [6] it was -0.033. Moreover, the log2 fold change in [7] is -0.041; in experiment [8], 0.04; in [9] it was 0.038; in experiment [10] it was 0.033.
Regarding KNSTRN (UniProt Q9Y448), the log2 fold change in [1] was 0.012; in experiment [2], 0.03; in experiment [3], -0.048; in [4], -0.071; in experiment [5], -0.005; in experiment [6], 0.165. In addition, the log2 fold change in experiment [7] is 0.033; in [8], -0.02; in experiment [9], -0.002; in experiment [10], -0.01.
With MFF isoform 2 (UniProt Q9GZY8), the log2 fold change is -0.025 in [1]; -0.039 in [2]; -0.005 in [3]; 0.008 in [4]; -0.012 in experiment [5]; 0.002 in experiment [6]. Further, the log2 fold change was -0.004 in [7], 0.007 in [8], 0.016 in experiment [9] and -0.026 in [10].
For the target MLLT11 (UniProt Q13015), the log2 fold change is 0.068 in experiment [1]; 0.03 in experiment [2]; -0.015 in experiment [3]; -0.051 in experiment [4]; -0.06 in experiment [5]; -0.029 in experiment [6]. For the same target, the log2 fold change in experiment [7] was -0.204; in experiment [8], 0.107; in [9] it was 0.011; in experiment [10], 0.055.
As to MRPL35 (UniProt Q9NZE8), the log2 fold change in experiment [1] is 0.05; in experiment [2] it was -0.027; in [3], 0.062; in [4], 0.049; in [5], -0.028; in experiment [6], 0.004. Besides, the log2 fold change in experiment [7] was -0.037; in experiment [8], -0.034; in [9] it was -0.007; in experiment [10], 0.056.
On to MAP4K5 (UniProt Q9Y4K4), for which the log2 fold change was -0.035 in experiment [1]; 0 in experiment [2]; 0.528 (active) in experiment [3]; -0.007 in experiment [4]; 0.105 in [5]; -0.245 in [6]. Further, the log2 fold change was 0.082 in experiment [7], 0.468 (active) in experiment [8], -0.029 in experiment [9] and 0.11 in [10].
Consider L3HYPDH (UniProt Q96EM0), for which the log2 fold change in experiment [1] is 0.019; in experiment [2], 0.015; in [3] it was 0.073; in experiment [4], 0.001; in [5] it was -0.003; in experiment [6], -0.053. For the same target, the log2 fold change in [7] is -0.002; in [8] it was 0.033; in [9], 0.015; in experiment [10], 0.009.
In the case of MED16 (UniProt Q9Y2X0), the log2 fold change is -0.019 in experiment [1]; 0.01 in experiment [2]; -0.026 in experiment [3]; 0.023 in experiment [4]; -0.016 in experiment [5]; -0.01 in experiment [6]. Besides, the log2 fold change was 0.008 in experiment [7], -0.013 in experiment [8], 0.023 in experiment [9] and -0.047 in experiment [10].
